In PubChem BioAssay (NCATS):
Records with an inconclusive call do not appear. Calls of active or inactive are those of the source. Unless noted, how the calls were made is not given here.

What was measured:
[1] = qHTS profiling for inhibitors of Plasmodium falciparum (DD2) proliferation (AID 743323); conditions: lower = more inhibition; at 28.7 µM (top of the series) unless noted
Method in brief: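 1536-well qHTS; infected RBCs 0.3% parasitemia/2.5% Hct final; cpd 72 h 37 C 5% CO2; lysis buffer + SYBR Green I, o/n RT dark; FI 485/535; norm. to 0.29 uM artemisinin and DMSO, plate-stack corrected.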

[2] = qHTS profiling for inhibitors of Plasmodium falciparum (HB3) proliferation (AID 743324; active means well fitted curve in the direction sought with a large enough effect; an effect the other way counts as inactive or inconclusive;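 further: 100% = DMSO vehicle wells and 0% = artemisinin-treated control wells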); conditions: Plasmodium falciparum HB3 blood-stage proliferation; at 28.7 µM (top of the series) unless noted
Method in brief: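 P. falciparum HB3 grown in erythrocytes (0.3% parasitemia, 2.5% hematocrit final) with compound for 72 h at 37 C, 5% CO2. Parasite DNA detected by SYBR Green after saponin/triton lysis overnight; normalized to 0.29 uM artemisinin and DMSO.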

[3] = qHTS profiling of the MIPE4 collection as inhibitors of Plasmodium falciparum (3D7) proliferation (AID 743344);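 further: scaled between DMSO vehicle wells and 0.29 µM artemisinin as full inhibition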; conditions: P. falciparum 3D7 in erythrocytes, SYBR Green DNA fluorescence, 72 h; at 28.5 µM (top of the series) unless noted
Method in brief: (§1)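 Erythrocytes infected with P. falciparum (0.3% parasitemia, 2.5% hematocrit) incubated with compounds 72 h at 37 C, 5% CO2. Lysis with saponin/Triton buffer containing SYBR Green I, overnight at room temperature in the dark; DNA fluorescence (485/535 nm) normalised to 0.29 uM artemisinin and DMSO.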

[4] = qHTS profiling of the MIPE4 collection as inhibitors of Plasmodium falciparum (DD2) proliferation (AID 743345); conditions: P. falciparum Dd2 in erythrocytes, SYBR Green DNA, 72 h; at 28.5 µM (top of the series) unless noted
Method in brief: as §1

[5] = qHTS profiling of the MIPE4 collection as inhibitors of Plasmodium falciparum (DD2) proliferation (Rep 2) (AID 743346); conditions: P. falciparum Dd2 in erythrocytes, SYBR Green DNA, 72 h; at 28.5 µM (top of the series) unless noted
Method in brief: as §1

[6] = qHTS profiling of the MIPE4 collection as inhibitors of Plasmodium falciparum (HB3) proliferation (AID 743347);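 further: plate controls were DMSO vehicle wells for no effect and artemisinin wells for full effect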; conditions: P. falciparum HB3 in erythrocytes, SYBR Green DNA, 72 h; at 28.5 µM (top of the series) unless noted
Method in brief: as §1

[7] = High-throughput drug toxicity screening in the BPDCN cell line Gen2.2 (AID 1224824); conditions: Gen2.2 BPDCN cells; at 45.8 µM (top of the series) unless noted;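 further: cells exposed to compounds for 48 h before reading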
Method in brief: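 Seed 500 exponentially growing Gen2.2 cells/well; add compounds by pin tool; incubate 48 h, 37 °C, 5% CO2; add CellTiter-Glo, 15 min RT; read luminescence. % activity vs DMSO (100%) and bortezomib (0%).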

[8] = High-throughput drug toxicity screening in the BPDCN cell line Cal-1 (AID 1224825); conditions: Cal-1 BPDCN cell viability, qHTS; at 45.8 µM (top of the series) unless noted
Method in brief: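 Exponentially growing Cal-1 cells, 500 per well in phenol red-free RPMI with 10% FBS, were exposed to compounds for 48 h at 37 °C, 5% CO2. Viability was read by CellTiter-Glo luminescence and normalised to DMSO (100%) and 9.2 uM bortezomib (0%).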

[9] = qHTS assay for measurement of the activity of small molecule inhibitors on Zika virus induced Caspase-3 activity in human iPSC derived neural progenitor cells (hNPCs) (AID 1224857; active means well fitted curve in the direction sought with a large enough effect; an effect the other way counts as inactive or inconclusive; further: % of control where 0% means no effect; nearly all actives have a fitted effect of over 65% in size)
Method in brief: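 Percent inhibition of virus-induced caspase-3/7 luminescence (Caspase-Glo), scaled between uninfected cells and Zika-infected cells. hNPCs received compound 1 hr before ZIKV at 2 FFU/cell, with 6 hours infection at 37 C.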

[10] = qHTS assay for measurement of the activity of small molecule inhibitors on Zika virus induced Caspase-3 activity in human astrocytoma cells (AID 1224859; active means well fitted curve in the direction sought with a large enough effect; an effect the other way counts as inactive or inconclusive;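 further: plate controls were ZIKV-infected untreated cells for no effect and uninfected cells for full effect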)
Method in brief: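 Luminescent caspase-3/7 read-out (30 min reagent, room temperature) in human SNB-19 cells infected 6 h with ZIKV (2 FFU/cell) after 1 h compound pre-incubation; Data were normalised to uninfected and infected wells.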

[11] = qHTS Screen of the MIPE 4.0 Collection Against Ewings Sarcoma (RDES) (AID 1259252; active means well fitted curve in the direction sought with a large enough effect; an effect the other way counts as inactive or inconclusive; further: potency means the concentration at half of the fitted maximal effect; nearly all actives have a fitted effect of over 35% in size)
Method in brief: (§2)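 Measured: ATP luminescence (CellTiter-Glo) 10 min after reagent addition, following 48 h drug treatment. Relative luciferase units converted to percent activity, with no-cell wells as full and DMSO wells as zero inhibition.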

[12] = Identifying Small Molecule Inhibitors of Pancreatic Cancer Stem Cells (A2780, Spheroid) (AID 1259357; active means well fitted curve in the direction sought with a large enough effect; an effect the other way counts as inactive or inconclusive;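 further: spheroids pre-formed over 14 days in stem cell medium on hydrogel; compound exposure lasted 48 h before the ATP luminescence read; 100% = DMSO treated cells and 0% = wells without cells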); conditions: Potency: A2780 spheroid viability
Method in brief: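 Pre-formed 14-day tumor spheroids or adherent cells dosed and incubated 48 h, 37C, 5% CO2. Viability assessed by CellTiter-Glo.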

[13] = qHTS Screen of the MIPE 4.0 Collection Against Ewings Sarcoma (TC71) (AID 1259253; active means well fitted curve in the direction sought with a large enough effect; an effect the other way counts as inactive or inconclusive; further: nearly all actives have a fitted effect of over 40% in size; further: potency means the concentration at half of the fitted maximal effect)
Method in brief: as §2

[14] = qHTS Screen of the MIPE 4.0 Collection Against Ewings Sarcoma (EW8) (AID 1259255; active means well fitted curve in the direction sought with a large enough effect; an effect the other way counts as inactive or inconclusive; further: nearly all actives have a fitted effect of over 35% in size; further: potency means the concentration at half of the fitted maximal effect;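 on viability: 100% = DMSO-treated cells and 0% = medium-only wells without cells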)
Method in brief: as §2

[15] = qHTS Screen of the MIPE 4.0 Collection Against Ewings Sarcoma (TC32) (AID 1259256; active means well fitted curve in the direction sought with a large enough effect; an effect the other way counts as inactive or inconclusive; further: nearly all actives have a fitted effect of over 45% in size; further: potency means the concentration at half of the fitted maximal effect)
Method in brief: as §2

[16] = Identifying Small Molecule Inhibitors of Pancreatic Cancer Stem Cells (A278, Adherent) (AID 1259361; active means well fitted curve in the direction sought with a large enough effect; an effect the other way counts as inactive or inconclusive; further: nearly all actives have a fitted effect of over 35% in size;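 on viability (% of control): 100% = DMSO-treated cells and 0% = cell-free media-only wells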)
Method in brief: (§3)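 After a 4 h attachment period, compounds were pinned into wells and cultures held 48 h under standard incubator conditions. Viability was then measured as CellTiter-Glo luminescence following 10 min at room temperature.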

[17] = Identifying Small Molecule Inhibitors of Pancreatic Cancer Stem Cells (Panc1, Spheroid) (AID 1259359; active means well fitted curve in the direction sought with a large enough effect; an effect the other way counts as inactive or inconclusive;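 further: potency means the concentration at half of the fitted maximal effect; compound exposure lasted 48 h before reading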)
Method in brief: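 Adherent (2D) versus sphere (3D) formats; spheres generated 14 d in SCM beforehand. Compound transferred by pin tool after 4 h, 48 h incubation, CellTiter-Glo endpoint.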

[18] = Identifying Small Molecule Inhibitors of Pancreatic Cancer Stem Cells (Panc1, Adherent) (AID 1259362; active means well fitted curve in the direction sought with a large enough effect; an effect the other way counts as inactive or inconclusive; further: potency means the concentration at half of the fitted maximal effect); conditions: Potency: viability
Method in brief: as §3

SMILES	activity, percent of control [1] [%]	remaining proliferation (% of control), lower = more inhibition [2] [%]	parasite growth, % of DMSO control [3] [%]	parasite growth remaining, % of DMSO control (lower = more inhibition) [4] [%]	parasite growth, % of control (lower = inhibition) [5] [%]	growth, % of control [6] [%]	cell viability, % of control (lower = more cytotoxic) [7] [%]	viability (% of control) [8] [%]	Potency [9]	Potency [10]	Potency [11]	Potency [12]	Potency [13]	Potency [14]	Potency [15]	IC50 (viability decrease) [16]	Potency [17]	Potency [18]
Cc1c(C(=O)Nc2ccc(N3C[C@@H](C)O[C@@H](C)C3)nc2)cccc1-c1ccc(OC(F)(F)F)cc1	72.3	55.5	54.5	72.7	54.1	46.7	10.2	53.5	inactive	inactive	13.2 µM (active)	inactive	–	–	–	–	–	–
CC(C)CNc1ccnc(NCc2csc(-c3ccccc3)n2)n1	6.76	-0.95	7.23	–	25	10.6	74.3	5.31	inactive	inactive	–	–	9.35 µM (active)	18.7 µM (active)	14.8 µM (active)	–	–	–
COc1ccc2nc3cc(Cl)ccc3c(Nc3cc(CN4CCCC4)c(O)c(CN4CCCC4)c3)c2n1	-0.214	-0.744	7.61	6.47	7.91	13.2	21.4	8.39	inactive	inactive	–	–	14.8 µM (active)	26.4 µM (active)	16.6 µM (active)	–	–	–
Cc1ccc(S(=O)(=O)OCC(=O)Nc2ccc(C(=O)O)c(O)c2)cc1	–	–	61.2	85.7	124	75.5	96.8	25.4	inactive	inactive	11.8 µM (active)	–	–	–	11.8 µM (active)	–	–	–
CCCCOCCOc1nc(-c2ccc(C(=O)O)c(F)c2)sc1C	99.2	57	81.5	–	80.5	85	594	73.8	inactive	inactive	20.9 µM (active)	inactive	–	–	–	inactive	–	–
Cc1nc(C(=O)NCC(=O)O)c(O)c2ccc(Oc3ccccc3)cc12	–	–	86.9	95.5	67.9	69.9	54.1	115	inactive	inactive	–	–	inactive	inactive	inactive	–	–	–
CN(C)CCOc1cc(-c2cn[nH]c2)ccc1NC(=O)C1COc2ccccc2O1 (centres undefined)	–	–	29.9	–	32.4	38.6	73.4	34.9	inactive	inactive	14.8 µM (active)	–	–	–	11.8 µM (active)	–	–	–
CNC(=O)c1c(-c2ccc(F)cc2)oc2cc(N(CCO)S(C)(=O)=O)c(C3CC3)cc12	–	–	4.82	10.4	14.1	4.16	64.5	8.15	inactive	inactive	18.7 µM (active)	–	–	–	inactive	–	–	–
O=C(O)Cc1cccc(OCCCN(Cc2cccc(C(F)(F)F)c2Cl)CC(c2ccccc2)c2ccccc2)c1	34.1	5.3	20.8	42.2	18.9	15.4	170	117	inactive	inactive	–	–	20.9 µM (active)	20.9 µM (active)	20.9 µM (active)	–	–	–
CCC(=O)N1CCN(c2ccc(-n3c(=O)ccc4cnc5ccc(-c6cnc7ccccc7c6)cc5c43)cc2C(F)(F)F)CC1	15.4	2.49	5.26	8.22	–	4.5	6.39	20.2	inactive	inactive	–	–	0.0296 µM (active)	0.0332 µM (active)	0.0105 µM (active)	–	–	–
CNC(=O)[C@H](Cc1ccccc1)NC(=O)[C@H](CC(C)C)[C@H](CSc1cccs1)C(=O)NO	–	–	4.98	–	11.7	4.59	63.4	56.4	inactive	inactive	–	–	5.9 µM (active)	inactive	inactive	–	–	–
CC(C)c1c(C(=O)Nc2ccccc2)c(-c2ccccc2)c(-c2ccc(F)cc2)n1CC[C@H](O)C[C@@H](O)CC(=O)O	–	–	7.03	82.2	17.6	4.89	41.5	93.6	inactive	inactive	–	–	14.8 µM (active)	23.5 µM (active)	3.72 µM (active)	–	–	–
O=C(O)C1=NC(C(=O)O)CC(C=CN2c3cc(O)c(OC4OC(CO)C(O)C(O)C4O)cc3CC2C(=O)O)=C1 (centres undefined)	–	–	93	104	–	92	267	136	inactive	inactive	–	–	inactive	inactive	–	–	–	–
Cc1cnc(Nc2cccc(CN3CCOCC3)c2)nc1Nc1cccc(S(=O)(=O)NC(C)(C)C)c1	–	–	4.05	8.36	17.3	7.02	14	3.36	inactive	inactive	–	–	2.35 µM (active)	–	1.87 µM (active)	–	–	–
CNC(=O)c1cc(Oc2ccc(NC(=O)Nc3ccc(Cl)c(C(F)(F)F)c3)c(F)c2)ccn1	5.46	1.38	5.25	–	11.8	4.74	16.6	31.5	inactive	inactive	–	–	20.9 µM (active)	–	20.9 µM (active)	16.6 µM (active)	20.9 µM (active)	20.9 µM (active)
COC(=O)N1CCN(Cc2cccc(NC(=O)Nc3ccc(C)nc3)c2F)CC1	–	–	20.8	71.8	41.1	29.8	149	90.8	inactive	inactive	–	–	8.33 µM (active)	inactive	inactive	–	–	–
